Experimental findings from PubChem BioAssay (NCI) are described below.

SMILES strings stand for the structures. This is part of a sample that, as a whole, favours compounds with a hit. Of some 83,000 tested, about 20% had one in any assay.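 A percent growth of 40 corresponds to 60% growth inhibition; 0 means no net growth; -100 means all cells died. Active threshold: below 10.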 The source made the active and inactive calls.

The test system of the test is HL-60(TB) leukemia. Nature of the test: NCI-60 one-dose screen, 48 h (100 = growth as untreated, 0 = no growth, -100 = all killed). To be noted: 10 µM unless noted.
For the compound `CCN1CCN(CCCN(C[C@H]2Cc3ccccc3CN2)[C@H]2CCCc3cccnc32)CC1`, the growth is 62.8% (inactive). As for `N#C/C(=C\c1ccc(-c2ccccc2)o1)c1nc(-c2ccco2)cs1`, the figure is 99.3% (inactive); as for `Brc1ccc(Nc2nc3ccccc3nc2Nc2ccc(Br)cc2)cc1`, -12.3% (active); as for `CN1CCN(Cc2ccc(NC(=O)c3ccc(C(C)(C)C)c(C#Cc4cnc5cccnn45)c3)cc2C(F)(F)F)CC1`, -17.4% (active).

`C=C(C)[C@@H]1CC[C@]2(C(=O)N3CCNCC3)CC[C@]3(C)[C@H](CC[C@@H]4[C@@](C)(CCC(=O)N5CCNCC5)[C@H](C(=C)C)CC[C@]43C)[C@@H]12`: the growth was 61% (inactive). `Cc1cc(C)c(O)c(CNCCCNCc2cc(C)cc(C)c2O)c1`: the growth is 48.6% (inactive). Turning to `CN1CCC(=C2c3ccccc3C=Cc3ccccc32)CC1`, the growth is 85.1% (inactive). With `N#CC1C(=O)SC2c3ccccc3C(=O)c3ccccc3C12` (stereo not given), the growth is 98.4% (inactive). In the case of `CCN(CC)CCCC(C)NC(=S)N/N=C(\C)c1ccccn1` (stereo not given), the growth is -3.79% (active). For `CN1CCN(CCOc2ccc(-c3cnc4c(-c5ccc(F)cc5)cnn4c3)cc2)CC1`, the growth is 2.46% (active). With `O=c1[nH]c(CN2CCN(c3ccccc3F)CC2)nc2sc3c(c12)CCC3`, the growth was 116% (inactive). For the compound `CCN(CC)N=Nc1nn(C(=O)Nc2ccc(Cc3ccccc3)cc2)c2ccc(Cl)cc12`, the growth was 60.4% (inactive). In the case of `C=C[Si](OC(C)=O)(OC(C)=O)OC(C)=O`, the growth was 94.3% (inactive).

For the compound `O=[N+]([O-])c1ccc2[nH]c(=S)n(/C=C(/c3ccc(Cl)cc3Cl)S(=O)(=O)Cc3ccc(Cl)cc3Cl)c2c1`, the growth is 101% (inactive).

For `O=C1C(=O)c2cc([N+](=O)[O-])ccc2-c2ccccc21`, the growth was -30% (active). Regarding `Cn1c(N)c(N=Cc2ccccc2)c(=O)n(C)c1=O`, the growth is 86.1% (inactive). With `CC1(C)c2[nH]c3ccccc3c2C[C@]2(C)[C@H]3C(=O)C=C4[C@@H]5C[C@@](C)(C(N)=O)CC[C@]5(C)CC[C@@]4(C)[C@]3(C)CC[C@@H]12`, the growth is 59.9% (inactive).

In the case of `O=C1C=C(O)C(=O)C=C1O`, the growth was 91.2% (inactive). In the case of `Cn1nc(N)c2cc([C@@H]3Nc4ccc5[nH]ncc5c4[C@H]4C5CCC(C5)[C@@H]34)ccc21` (stereo not given in full), the growth is -16.6% (active).

Turning to `CCCCCOC(=O)Nc1nc(=O)n(C2O[C@H](C)[C@@H](O)[C@H]2O)cc1F` (stereo not given in full), the growth was 92.8% (inactive).

As to `Cc1cc(SC#N)ncn1`, the growth is 102% (inactive). In the case of `O=[N+]([O-])c1ccc2c(c1)S(=O)c1cc([N+](=O)[O-])ccc1N2`, the growth was 109% (inactive). In the case of `CC[C@]12C=CCN3CC[C@@]4(c5cc(NC(=O)CCC(=O)O[C@H]6CC[C@H]7[C@@H]8CC[C@H]9CC(=O)CC[C@]9(C)[C@H]8CC[C@]67C)c(OC)cc5N(C)[C@H]4[C@@](O)(C(=O)OC)[C@@H]1OC(C)=O)[C@@H]32`, the growth is 38.6% (inactive). Take `C=C(C)[C@@H]1CC[C@]2(C#N)CC[C@]3(C)[C@H](CC[C@@H]4[C@@]5(C)CCCNC(C)(C)[C@@H]5CC[C@]43C)[C@@H]12`: the growth was 83.9% (inactive). On to `O=C1OC(Oc2ccccc2)(c2ccccc2)c2ccccc21` (stereo not given), for which the growth was 83.8% (inactive). As for `C[N+](C)(CCOC(c1ccccc1)c1ccccc1)CC(=O)OCc1ccccc1`, the figure is 100% (inactive); as for `CCNc1ncnc2n[nH]nc12`, 94.8% (inactive). As to `N#Cc1nc(-c2ccccc2)oc1S(=O)(=O)N1CCN(c2ccccc2)CC1`, the growth was 75.6% (inactive). As for `CCCCCS(=O)(=O)Nc1ccc(C(=O)O)cc1`, the growth was 101% (inactive). As for `COc1ccc(-c2cc(C#N)c(NNC(C)=O)[nH]2)cc1`, the growth is 11.4% (inactive).

For `Cc1ccc(-c2nc(C#N)c(S(=O)(=O)N(C)CCO)o2)cc1`, the growth is -18.1% (active). With `C=C(C)[C@@H]1CC[C@]2(C(N)=O)CC[C@]3(C)[C@H](CC[C@@H]4[C@@]5(C)C/C(=C/c6cccnc6)[C@H](O)C(C)(C)[C@@H]5CC[C@]43C)[C@@H]12`, the growth was 0.0883% [100 µM] (active). As for `O=S(=O)(O)c1ccc(O)c2ccccc12`, the growth is 86% (inactive). As to `O=C(Nc1ccc(-n2cc(-c3ccncc3)c(-c3ccc(Cl)c(O)c3)n2)cc1)Nc1cc(C(F)(F)F)cc(C(F)(F)F)c1`, the growth is 2.94% (active). For `O=C(CCC(=O)N(CCO)CCO)N(CCO)CCO`, the growth is 89% (inactive). As for `CCOC(=O)Cc1cnc(N/N=C(\C)c2cc3ccccc3o2)s1`, the growth is 65.2% (inactive). As for `CCCCNC(=O)NS(=O)(=O)c1ccc(N2N=C(c3ccc(C)cc3C)CC2c2ccc(OC)cc2)cc1` (stereo not given), the growth was 17.4% (inactive). For the compound `NC(=O)C1(Nc2ccc(Br)cc2)CCCC1`, the growth was 94.8% (inactive). `N=c1c(S(=O)(=O)c2ccccc2)cc2c(=O)n3ccccc3nc2n1CC1CCCO1` (stereo not given): the growth was 109% (inactive). On to `COc1cc(/C=C/C(=O)c2cc(-c3ccc(F)cc3)ccc2O)cc(OC)c1OC`, for which the growth was 39.5% (inactive).
